Test results taken from the supplement of paper PMC9694430.
“And” between values parts separate entries of the source, which are not always exact repeats. Equal entries are not always repeated. Structures can show the parent of a compound that is named as a salt.

Experiments:
Test in all cases: thermal shift delta Tm vs DMSO control; higher = stronger stabilization (binding)
Conditions in all cases: 12.5 µM; protein concentration 2 µM
[1] = tested on: LOC_OS04G57630-cb004
Outline: (§1)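 The melting temperature shift given here is a triplicate mean, measured against protein that received only DMSO. Melting temperatures came from Boltzmann fits of differential scanning fluorimetry data on E. coli-expressed, purified rice kinase domain constructs. Each 19.5 μl well contained 2 μM kinase, 100 mM potassium phosphate pH 7.5, 150 mM NaCl, 10% glycerol, 5 × SYPRO Orange and compound in DMSO. Plates were scanned from 25°C to 95°C at 0.05°C/s.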

[2] = tested on: LOC_OS05G07850-cb002
Outline: as §1

[3] = tested on: LOC_OS05G16824-cb004
Outline: as §1

[4] = tested on: LOC_OS05G28520-cb001
Outline: as §1

[5] = tested on: LOC_OS05G30820-cb001
Outline: as §1

[6] = tested on: LOC_OS05G43570-cb004
Outline: as §1

[7] = tested on: LOC_OS06G16330-cb003
Outline: as §1

[8] = tested on: T1, LOC_OS06G22820-cb001
T1 sequence (whole entry): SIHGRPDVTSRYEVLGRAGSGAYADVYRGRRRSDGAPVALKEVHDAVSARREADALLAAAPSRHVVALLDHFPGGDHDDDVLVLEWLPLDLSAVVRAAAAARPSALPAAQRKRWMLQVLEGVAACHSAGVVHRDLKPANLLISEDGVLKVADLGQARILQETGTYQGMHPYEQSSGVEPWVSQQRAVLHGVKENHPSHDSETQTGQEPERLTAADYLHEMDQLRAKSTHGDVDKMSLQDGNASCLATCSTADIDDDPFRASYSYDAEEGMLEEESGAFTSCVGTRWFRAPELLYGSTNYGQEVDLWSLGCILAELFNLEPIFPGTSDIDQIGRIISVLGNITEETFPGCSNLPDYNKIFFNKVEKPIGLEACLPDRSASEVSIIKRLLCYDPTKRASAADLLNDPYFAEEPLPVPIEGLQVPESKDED
Outline: as §1

[9] = tested on: LOC_OS07G06570-cb004
Outline: as §1

[10] = tested on: LOC_OS07G07230-cb001
Outline: as §1

Sequence of LOC_OS06G16330-cb003 (as listed by the source): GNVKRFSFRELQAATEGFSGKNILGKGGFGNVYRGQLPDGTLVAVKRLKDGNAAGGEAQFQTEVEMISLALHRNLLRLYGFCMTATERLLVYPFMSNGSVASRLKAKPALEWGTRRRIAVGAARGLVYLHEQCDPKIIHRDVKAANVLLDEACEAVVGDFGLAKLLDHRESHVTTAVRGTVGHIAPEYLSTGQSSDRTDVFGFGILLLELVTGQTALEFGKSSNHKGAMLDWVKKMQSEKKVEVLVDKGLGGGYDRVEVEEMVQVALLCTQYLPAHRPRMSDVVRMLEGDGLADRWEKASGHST

Compound | thermal shift delta Tm [1] | thermal shift delta Tm [2] | thermal shift delta Tm [3] | thermal shift delta Tm [4] | thermal shift delta Tm [5] | thermal shift delta Tm [6] | thermal shift delta Tm [7] | thermal shift delta Tm [8] | thermal shift delta Tm [9] | thermal shift delta Tm [10]
CCOc1ccn(-c2ccc(F)cc2)c(=O)c1C(=O)Nc1ccc(Oc2ccnc(N)c2Cl)c(F)c1 | 0.68 °C | 11.6 °C | 1.29 °C | 0.56 °C | 0.42 °C | 1.2 °C | 4.26 °C | 0.43 °C | 0.64 °C | 0.01 °C
CCn1c(=O)c(-c2ccc(-c3cncs3)cc2Cl)cc2cnc(Nc3ccc(N4CCN(C)CC4)cc3)nc21 | 0.31 °C | 1.19 °C | 0.07 °C | 0.25 °C | 0.51 °C | 0.24 °C | -0.19 °C | 0.67 °C | 0.84 °C | 0.19 °C
C[C@@H]1CCN(C(=O)CC#N)C[C@@H]1N(C)c1ncnc2[nH]ccc12 | -0.1 °C and 0.49 °C | 2.97 °C and 3.63 °C | -1.07 °C and 0.7 °C | 0.03 °C and 0.86 °C | 0.42 °C and 0.38 °C | 0.33 °C and 0.16 °C | 0.7 °C and 0.62 °C | 0.46 °C and 1.08 °C | 0.55 °C and 1.39 °C | 0.32 °C and -0.21 °C
COc1nccc(-c2c(-c3ccc(F)cc3)ncn2C2CCC(O)CC2)n1 (stereo not given) | 0.18 °C | -0.01 °C | 1.52 °C | 0.58 °C | 0.26 °C | 0.65 °C | 0.57 °C | 0.43 °C | 0.69 °C | -0.08 °C
Cc1ccc(Nc2nccc(N(C)c3ccc4c(C)n(C)nc4c3)n2)cc1S(N)(=O)=O | 0.96 °C | 8.97 °C | 4.72 °C | 0.97 °C | 0.39 °C | 1.48 °C | 3.83 °C | 0.9 °C | 1.14 °C | 0.54 °C
O=C(c1cccc(Cl)c1F)N1CCN(Cc2cccc(Nc3nccs3)n2)CC1 | 1.01 °C | 7.36 °C | 3.48 °C | 1.87 °C | 0.31 °C | -0.14 °C | 10.8 °C | 0.57 °C | 1.24 °C | 0 °C
CS(=O)(=O)N1CCc2c(-c3cnc(N)nc3)nc(N3CCOCC3)nc21 | 0.4 °C | 2.27 °C | 0.4 °C | 0.43 °C | 0.79 °C | 0.7 °C | 0.69 °C | 0.66 °C | 0.72 °C | -0.05 °C
COc1cc2nccc(Oc3ccc(NC(=O)C4(C(=O)Nc5ccc(F)cc5)CC4)cc3)c2cc1OC [Cabozantinib malate (XL184)] | 0.66 °C | 10.2 °C | -1.18 °C | 1.86 °C | 0.41 °C | 0.69 °C | 1.53 °C | 0.93 °C | 1.5 °C | -0.02 °C
Cc1c[nH]c(/C=C2\C(=O)Nc3ccccc32)c1CCC(=O)O | 0.5 °C | 6.66 °C | 7.29 °C | 0.67 °C | 2.14 °C | 0.11 °C | 9.94 °C | 0.18 °C | 0.84 °C | 0.79 °C
Cc1ccc(NC(=O)c2cccc(N(C)C)c2)cc1NC(=O)c1ccc(O)cc1 | 0.32 °C | 0.13 °C | 0.14 °C | 0.63 °C | 0.58 °C | 0.61 °C | 0.4 °C | 0.59 °C | 0.77 °C | 0.22 °C
CCn1c(-c2nonc2N)nc2cnc(Oc3cccc(NC(=O)c4ccc(OCCN5CCOCC5)cc4)c3)cc21 | 0.7 °C | 1.97 °C | -1.49 °C | 1.05 °C | 0.73 °C | 0.77 °C | -0.54 °C | 0.79 °C | 0.87 °C | 0.15 °C
COc1cc2ncnc(Nc3ccc(F)c(Cl)c3)c2cc1NC(=O)/C=C/CN1CCCCC1 | 0.99 °C | 0.3 °C | -1.53 °C | 1.09 °C | 0.67 °C | 1.72 °C | 0.01 °C | 1.31 °C | 1.37 °C | 0.21 °C
C[C@H](NC(=O)/C(C#N)=C/c1cccc(Br)n1)c1ccccc1 | -1.13 °C | -0.94 °C | -17.3 °C | -0.45 °C | 0.31 °C | -0.67 °C | -1.56 °C | 0.13 °C | 0.17 °C | -0.47 °C
Nc1ccc(C(=O)Nc2cccc(-c3nc(N4CCOCC4)c4oc5ncccc5c4n3)c2)cn1 | 1.19 °C | 1.25 °C | -3.13 °C | 0.31 °C | 0.83 °C | 0.15 °C | 0.32 °C | 0.39 °C | 0.88 °C | -0.01 °C
CC(=O)c1c(C)c2cnc(Nc3ccc(N4CCNCC4)cn3)nc2n(C2CCCC2)c1=O | 0.52 °C | 5.93 °C | 5.52 °C | 0.05 °C | 0.23 °C | 0.31 °C | 4.77 °C | -0.1 °C | 0.7 °C | 0.73 °C
COc1cc(Nc2ncc(F)c(Nc3ccc4c(n3)NC(=O)C(C)(C)O4)n2)cc(OC)c1OC [R406 (free base)] | 2.15 °C | 13 °C | 12.6 °C | 0.85 °C | 1.44 °C | 0.79 °C | 14.8 °C | 0.44 °C | 0.75 °C | -0.18 °C
CNC(=O)c1ccccc1Nc1cc(Nc2ccc(N3CCOCC3)cc2OC)ncc1C(F)(F)F | 3.79 °C | 7.4 °C | 9.96 °C | 1.03 °C | 3.54 °C | 0.9 °C | 6.99 °C | 0.82 °C | 1.56 °C | 0.72 °C
CCS(=O)(=O)c1cccc(-c2cc(C(=O)NC3CCN(C)CC3)c(C)c3[nH]c4ncc(C)cc4c23)c1 | 2.61 °C | 13.6 °C | 10.6 °C | 2.38 °C | 3.26 °C | 0.4 °C | 8.47 °C | -0.41 °C | 0.61 °C | 0.94 °C
COC(=O)Nc1ccc(-c2nc(N3CCOCC3)c3cnn(C4CCN(C(=O)OC)CC4)c3n2)cc1 | 0.06 °C | 0.49 °C | -0.54 °C | -0.26 °C | 0.57 °C | 0.65 °C | -0.2 °C | 0.4 °C | 0.99 °C | -0.41 °C
COc1cc2c3cc1Oc1c(OC)c(OC)cc4c1[C@@H](Cc1ccc(O)c(c1)Oc1ccc(cc1)C[C@@H]3N(C)CC2)N(C)CC4 [Berbamine (dihydrochloride)] | -0.01 °C | -0.48 °C | -7.42 °C | -0.11 °C | 0.47 °C | 0.27 °C | -0.31 °C | 0.13 °C | 0.83 °C | 0.33 °C
